# Measured values: PubChem BioAssay (EPA / NIEHS)
# “And” between values parts separate entries of the source, which are not always exact repeats. Equal entries are not always repeated. Results filed as inconclusive are left out. The source made the active and inactive calls. How the source made its calls, unless noted: active means hit-call score of the fitted dose curve at least 0.9, where 1 is the maximum; inconclusive means response in the unintended direction; inactive means score below 0.9.
# Experiments:
# [1] = biological target: human Norepinephrine Transporter (NET), SLC6A2 (gene 6530) (UniProt P23975); experiment: NVS_TR_hNET: NovaScreen (NVS) Transporter Assay for human Norepinephrine Transporter (NET) (AID 2283377);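 further: cell-free membrane protein extracted from CHO cells expressing human NET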
# Method in brief: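 Radioligand binding to human NET in cell-free CHO-derived protein preparations, read by filter-based scintillation counting 1 hour after dosing. Loss of signal versus DMSO baseline indicated displacement; primary screening in duplicate at 25 uM, actives then titrated.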
# [2] = CEETOX_H295R_11DCORT: CeeTox H295R High-throughput Steroidogenesis Assay for 11-Deoxycortisol (11DCORT) (AID 2283432; active means hit-call score of the fitted dose curve at least 0.9, where 1 is the maximum; inactive means score below 0.9;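 on AC50: 11-deoxycortisol secreted into the medium measured by LC-MS/MS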); conditions: actives raise or lower the signal
# Method in brief: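 Human adrenal H295R cells were prestimulated with 10 uM forskolin for 48 h, then exposed to test chemical (0.1% DMSO final) for 48 h. Medium 11-deoxycortisol was quantified by MTBE extraction and HPLC-MS/MS; bidirectional fitting relative to DMSO.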
# [3] = CEETOX_H295R_OHPREG: CeeTox H295R High-throughput Steroidogenesis Assay for OH-Pregnenolone (OHPREG) (AID 2283434; active means hit-call score of the fitted dose curve at least 0.9, where 1 is the maximum; inactive means score below 0.9); conditions: actives raise or lower the signal
# Method in brief: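 Human adrenal H295R cells were prestimulated 48 h with 10 uM forskolin, then exposed 48 h to chemical in 0.1% DMSO. Medium 17alpha-hydroxypregnenolone was quantified by HPLC-MS/MS after MTBE extraction; bidirectional fitting versus DMSO baseline.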
# [4] = CEETOX_H295R_OHPROG: CeeTox H295R High-throughput Steroidogenesis Assay for OH-Progesterone (OHPROG) (AID 2283435; active means hit-call score of the fitted dose curve at least 0.9, where 1 is the maximum; inactive means score below 0.9); conditions: actives raise or lower the signal
# Method in brief: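 H295R human adrenal cells were prestimulated 48 h with 10 uM forskolin, then exposed 48 h to test chemical (0.1% DMSO final). 17alpha-hydroxyprogesterone in medium was measured by HPLC-MS/MS after MTBE extraction; bidirectional fitting vs DMSO.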
# [5] = CEETOX_H295R_CORTIC: CeeTox H295R High-throughput Steroidogenesis Assay for Corticosterone (CORTIC) (AID 2283437; active means hit-call score of the fitted dose curve at least 0.9, where 1 is the maximum; inactive means score below 0.9;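 further: corticosterone secreted into medium quantified by mass spectrometry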); conditions: actives raise or lower the signal
# Method in brief: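 H295R cells were prestimulated 48 h with 10 uM forskolin, then exposed 48 h to test chemical in 0.1% DMSO. Medium corticosterone was MTBE-extracted and quantified by HPLC-MS/MS; bidirectional fit versus DMSO baseline.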
# [6] = CEETOX_H295R_CORTISOL: CeeTox H295R High-throughput Steroidogenesis Assay for Cortisol (AID 2283438; active means hit-call score of the fitted dose curve at least 0.9, where 1 is the maximum; inactive means score below 0.9;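 further: cortisol secreted into medium quantified by LC-MS/MS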); conditions: actives raise or lower the signal
# Method in brief: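 H295R human adrenal cells were prestimulated 48 h with 10 uM forskolin, then exposed 48 h to test chemical (0.1% DMSO final). Medium cortisol was quantified by HPLC-MS/MS after MTBE extraction; bidirectional fitting relative to DMSO baseline.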
# [7] = CEETOX_H295R_DOC: CeeTox H295R High-throughput Steroidogenesis Assay for DOC (AID 2283439; active means hit-call score of the fitted dose curve at least 0.9, where 1 is the maximum; inactive means score below 0.9); conditions: actives raise or lower the signal
# Method in brief: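 H295R adrenal cells prestimulated 48 h with 10 uM forskolin, then exposed 48 h to test chemical (0.1% DMSO final). Medium 11-deoxycorticosterone extracted with MTBE, quantified by HPLC-MS/MS; bidirectional fit versus DMSO baseline; MTT viability in same wells.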
# [8] = CEETOX_H295R_ESTRADIOL: CeeTox H295R High-throughput Steroidogenesis Assay for Estradiol (AID 2283440; active means hit-call score of the fitted dose curve at least 0.9, where 1 is the maximum; inactive means score below 0.9;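 further: estradiol secreted into medium quantified by LC-MS/MS after dansyl derivatisation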); conditions: actives raise or lower the signal
# Method in brief: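 Estradiol in spent medium measured by LC-MS/MS after dansyl chloride derivatisation. Forskolin-primed (10 uM, 48 h) human adrenal H295R cells received test chemical 48 h at 0.1% DMSO; concentrations lowered until MTT viability >/=70%.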
# [9] = CEETOX_H295R_ESTRONE: CeeTox H295R High-throughput Steroidogenesis Assay for Estrone (AID 2283441; active means hit-call score of the fitted dose curve at least 0.9, where 1 is the maximum; inactive means score below 0.9;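 further: estrone secreted into medium measured by LC-MS/MS after dansyl derivatization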); conditions: actives raise or lower the signal
# Method in brief: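 H295R cells; 48 h forskolin (10 uM) prestimulation; 48 h compound exposure, 0.1% DMSO final. Medium estrone: MTBE extraction, dansyl derivatization, HPLC-MS/MS. Bidirectional fit vs DMSO.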
# [10] = CEETOX_H295R_PROG: CeeTox H295R High-throughput Steroidogenesis Assay for Progesterone (PROG) (AID 2283442; active means hit-call score of the fitted dose curve at least 0.9, where 1 is the maximum; inactive means score below 0.9;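 further: human H295R adrenal cells primed with 10 µM forskolin before dosing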); conditions: actives raise or lower the signal
# Method in brief: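 Progesterone secreted by human H295R cells was measured by LC-MS/MS following 48 h chemical exposure at 0.1% DMSO, preceded by 48 h forskolin (10 uM) stimulation. Same-well MTT viability; cytotoxic concentrations diluted 10- or 100-fold and retested.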
# [11] = biological target: mouse Estrogen Receptor alpha (Era), Esr1 (gene 13982) (UniProt P19785); experiment: NVS_NR_mERa: NovaScreen (NVS) Nuclear Receptor Binding Assay for mouse Estrogen Receptor alpha (Era) (AID 2283378);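 further: hit means loss of bound radioligand signal relative to DMSO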
# Method in brief: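 Filter radiodetection of radioligand displacement from extracted receptor protein, measured 18 h post-dose. Single 25 uM concentration in duplicate initially, with concentration-series follow-up. Binding loss fitted relative to DMSO.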
# [12] = biological target: Agonist Androgen Response Element (ARE), AR (gene 367) (UniProt P10275); experiment: OT_AR_ARELUC_AG_1440: Odyssey Thera (OT) 24-hour CHO-K1 Luciferase Assay for Agonist Androgen Response Element (ARE) (AID 2283379)
# Method in brief: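 Seed CHO-K1 cells; dose compounds for 24 h; add D-luciferin plus ATP in PBS; read luminescence. Signal increase relative to vehicle defines agonist activity, with at least 3 replicate wells per sample.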
# [13] = biological target: Estrogen receptor (Homo sapiens) (UniProt P03372); experiment: OT_ERa_GFPERaERE_0480: Odyssey Thera (OT) 8-hour HeLa Transcription Induction Assay for Estrogen Receptor (AID 2283381; active means hit-call score of the fitted dose curve at least 0.9, where 1 is the maximum; inactive means score below 0.9)
# Method in brief: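 HeLa cells dosed with compound and imaged by fluorescence microscopy at 8 h; GFP induction from an ERE reporter quantified by high-content image analysis and fitted as gain of signal against DMSO baseline.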
# [14] = biological target: Bile acid receptor (Homo sapiens) (UniProt Q96RI1); experiment: OT_FXR_FXRSRC1_0480: Odyssey Thera (OT) 8-hour HEK293T Protein-Complementation Assay for Farnesoid X receptor/SRC-1 Co-activator (AID 2283383)
# Method in brief: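 HEK293T cells expressing FXR and SRC-1 fused to reporter fragments were dosed with compound for 8 h; fluorescence from the reconstituted reporter marked co-activator recruitment. Gain of signal was fitted against the DMSO baseline.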
# [15] = biological target: Peroxisome proliferator-activated receptor gamma (Homo sapiens) (UniProt P37231); experiment: OT_PPARg_PPARgSRC1_0480: Odyssey Thera (OT) 8-hour Protein-Complementation Assay for Peroxisome Proliferator-activated Receptor Gamma / SRC-1 Co-activator (AID 2283387);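 further: nuclear to cytoplasmic split Venus YFP fluorescence ratio reporting PPARg SRC-1 interaction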
# Method in brief: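 Protein-fragment complementation of split Venus YFP reports PPARg/SRC-1 interaction in HEK293T (transfected 48 h before treatment), exposed 8 h. Readout: N/C fluorescence ratio at 488 nm from imaging, Draq5 for segmentation, positive fit relative to DMSO.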
# [16] = biological target: Peroxisome proliferator-activated receptor gamma (Homo sapiens) (UniProt P37231); experiment: OT_PPARg_PPARgSRC1_1440: Odyssey Thera (OT) 24-hour Protein-Complementation Assay for Peroxisome Proliferator-activated Receptor Gamma/ SRC-1 Co-activator (AID 2283388);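 further: nuclear to cytoplasmic ratio of reconstituted Venus YFP fluorescence in fixed imaged cells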
# Method in brief: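 Readout is the 488 nm N/C fluorescence ratio from fixed, Draq5-stained HEK293T cells after 24 h compound exposure. Cells carried transiently transfected PPARg and SRC-1 fused to Venus fragments, transfected 48 h before treatment.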
# [17] = biological target: Retinoic acid receptor RXR-alpha (Homo sapiens) (UniProt P19793); experiment: OT_NURR1_NURR1RXRa_0480: Odyssey Thera (OT) 8-hour HEK293T Protein Complementation Assay for Nurr1/retinoid X receptor (RXR) (AID 2283385)
# Method in brief: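 HEK293T cells expressing Nurr1 and RXRα fused to reporter fragments were dosed with compound for 8 hours. Complex formation was read as fluorescence intensity and analysed as gain of signal against DMSO as baseline.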
# [18] = biological target: Retinoic acid receptor RXR-alpha (Homo sapiens) (UniProt P19793); experiment: OT_NURR1_NURR1RXRa_1440: Odyssey Thera (OT) 24-hour HEK293T Protein Complementation Assay for Nurr1/retinoid X receptor (RXR) (AID 2283386)
# Method in brief: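 HEK293T cells were dosed with compound and read 24 h later by fluorescence intensity in a protein-fragment complementation format, where Nurr1–RXRα interaction reconstitutes a split reporter. Activity was fitted as gain of signal relative to DMSO baseline.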
# [19] = CEETOX_H295R_ANDR: CeeTox H295R High-throughput Steroidogenesis Assay for Androstenedione (ANDR) (AID 2283436; active means hit-call score of the fitted dose curve at least 0.9, where 1 is the maximum; inactive means score below 0.9); conditions: actives raise or lower the signal
# Method in brief: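 H295R human adrenal cells (passages ≤10) were exposed to test chemicals for 48 h; androstenedione in medium was MTBE-extracted and quantified by HPLC-MS/MS against a 7-point standard curve. Bidirectional fitting used DMSO as baseline.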
# Chain of Retinoic acid receptor RXR-alpha (Homo sapiens) (P19793 whole entry, looked up, the tested form may be a part): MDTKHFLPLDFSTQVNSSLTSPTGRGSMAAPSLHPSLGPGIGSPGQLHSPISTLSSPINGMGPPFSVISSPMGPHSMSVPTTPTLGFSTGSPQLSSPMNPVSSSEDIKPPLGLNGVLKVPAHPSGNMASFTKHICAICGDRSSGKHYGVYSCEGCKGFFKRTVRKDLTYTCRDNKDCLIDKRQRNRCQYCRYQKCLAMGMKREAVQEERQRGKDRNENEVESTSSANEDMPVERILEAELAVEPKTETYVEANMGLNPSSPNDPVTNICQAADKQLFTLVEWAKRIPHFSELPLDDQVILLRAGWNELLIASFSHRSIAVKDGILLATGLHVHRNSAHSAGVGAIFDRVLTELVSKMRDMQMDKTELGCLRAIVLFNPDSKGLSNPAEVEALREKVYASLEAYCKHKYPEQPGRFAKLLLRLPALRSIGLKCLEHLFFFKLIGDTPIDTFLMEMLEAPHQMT
# Chain of mouse Estrogen Receptor alpha (Era), Esr1 (gene 13982) (P19785 whole entry, looked up): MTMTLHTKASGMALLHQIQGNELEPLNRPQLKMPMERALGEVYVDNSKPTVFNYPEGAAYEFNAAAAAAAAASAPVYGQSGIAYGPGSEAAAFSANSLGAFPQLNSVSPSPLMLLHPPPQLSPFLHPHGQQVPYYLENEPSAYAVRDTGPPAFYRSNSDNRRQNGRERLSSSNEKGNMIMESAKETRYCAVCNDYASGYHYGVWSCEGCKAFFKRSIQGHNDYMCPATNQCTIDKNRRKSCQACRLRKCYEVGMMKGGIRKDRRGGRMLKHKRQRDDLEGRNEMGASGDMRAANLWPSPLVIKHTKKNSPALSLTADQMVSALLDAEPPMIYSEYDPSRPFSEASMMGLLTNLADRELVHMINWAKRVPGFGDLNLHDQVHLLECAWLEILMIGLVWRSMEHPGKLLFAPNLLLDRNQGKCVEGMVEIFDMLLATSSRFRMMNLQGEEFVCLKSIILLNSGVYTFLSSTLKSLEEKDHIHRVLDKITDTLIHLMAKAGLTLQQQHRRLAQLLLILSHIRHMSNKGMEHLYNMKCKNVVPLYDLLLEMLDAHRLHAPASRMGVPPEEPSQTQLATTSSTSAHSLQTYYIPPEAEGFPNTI
# Chain of Estrogen receptor (Homo sapiens) (P03372 whole entry, looked up): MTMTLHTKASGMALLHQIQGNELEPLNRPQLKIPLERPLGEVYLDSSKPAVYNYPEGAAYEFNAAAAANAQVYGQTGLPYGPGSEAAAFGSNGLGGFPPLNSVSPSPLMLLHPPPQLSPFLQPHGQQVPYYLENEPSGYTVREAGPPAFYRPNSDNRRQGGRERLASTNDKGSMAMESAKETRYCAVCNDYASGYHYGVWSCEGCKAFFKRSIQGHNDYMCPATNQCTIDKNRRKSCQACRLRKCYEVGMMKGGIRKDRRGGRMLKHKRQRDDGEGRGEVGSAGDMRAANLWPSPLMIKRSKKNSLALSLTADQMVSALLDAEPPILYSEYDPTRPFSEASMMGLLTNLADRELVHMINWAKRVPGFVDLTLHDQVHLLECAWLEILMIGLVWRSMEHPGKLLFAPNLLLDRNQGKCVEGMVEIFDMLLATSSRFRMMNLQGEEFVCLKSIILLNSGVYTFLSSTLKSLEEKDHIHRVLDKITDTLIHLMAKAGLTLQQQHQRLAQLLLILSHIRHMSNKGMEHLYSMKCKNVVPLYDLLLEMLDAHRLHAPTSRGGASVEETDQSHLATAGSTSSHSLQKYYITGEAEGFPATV
# Chain of human Norepinephrine Transporter (NET), SLC6A2 (gene 6530) (P23975 whole entry, looked up): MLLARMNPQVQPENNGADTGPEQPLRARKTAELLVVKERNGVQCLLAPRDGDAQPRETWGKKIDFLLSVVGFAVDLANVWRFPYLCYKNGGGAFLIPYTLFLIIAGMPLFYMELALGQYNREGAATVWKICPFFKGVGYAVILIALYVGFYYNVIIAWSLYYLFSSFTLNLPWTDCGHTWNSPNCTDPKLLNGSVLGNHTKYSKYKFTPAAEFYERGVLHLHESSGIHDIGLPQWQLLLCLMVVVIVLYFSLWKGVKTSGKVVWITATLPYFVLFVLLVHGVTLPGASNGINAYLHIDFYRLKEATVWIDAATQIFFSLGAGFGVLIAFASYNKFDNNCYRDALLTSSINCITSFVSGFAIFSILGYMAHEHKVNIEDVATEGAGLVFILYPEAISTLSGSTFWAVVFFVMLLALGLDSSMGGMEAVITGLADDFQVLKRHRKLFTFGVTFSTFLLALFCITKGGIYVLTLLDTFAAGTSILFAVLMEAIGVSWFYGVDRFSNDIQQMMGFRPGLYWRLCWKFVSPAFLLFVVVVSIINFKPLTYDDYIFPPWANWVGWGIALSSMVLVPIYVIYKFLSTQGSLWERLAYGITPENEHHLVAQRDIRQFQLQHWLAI
# Chain of Peroxisome proliferator-activated receptor gamma (Homo sapiens) (P37231 whole entry, looked up, the tested form may be a part): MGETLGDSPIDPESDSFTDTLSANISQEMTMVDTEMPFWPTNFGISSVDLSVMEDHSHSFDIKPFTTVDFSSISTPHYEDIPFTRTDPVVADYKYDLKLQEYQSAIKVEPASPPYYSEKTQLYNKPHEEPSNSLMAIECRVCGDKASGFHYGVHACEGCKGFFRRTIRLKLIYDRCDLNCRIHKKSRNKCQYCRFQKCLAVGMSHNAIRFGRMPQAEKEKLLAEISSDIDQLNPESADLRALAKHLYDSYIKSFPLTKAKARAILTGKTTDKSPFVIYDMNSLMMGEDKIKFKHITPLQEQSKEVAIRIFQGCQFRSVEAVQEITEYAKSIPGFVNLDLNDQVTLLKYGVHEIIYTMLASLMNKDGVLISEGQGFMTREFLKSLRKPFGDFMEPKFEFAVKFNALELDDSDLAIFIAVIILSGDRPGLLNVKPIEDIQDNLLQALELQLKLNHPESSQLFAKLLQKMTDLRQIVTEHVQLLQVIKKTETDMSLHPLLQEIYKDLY
# Chain of Bile acid receptor (Homo sapiens) (Q96RI1 whole entry, looked up, the tested form may be a part): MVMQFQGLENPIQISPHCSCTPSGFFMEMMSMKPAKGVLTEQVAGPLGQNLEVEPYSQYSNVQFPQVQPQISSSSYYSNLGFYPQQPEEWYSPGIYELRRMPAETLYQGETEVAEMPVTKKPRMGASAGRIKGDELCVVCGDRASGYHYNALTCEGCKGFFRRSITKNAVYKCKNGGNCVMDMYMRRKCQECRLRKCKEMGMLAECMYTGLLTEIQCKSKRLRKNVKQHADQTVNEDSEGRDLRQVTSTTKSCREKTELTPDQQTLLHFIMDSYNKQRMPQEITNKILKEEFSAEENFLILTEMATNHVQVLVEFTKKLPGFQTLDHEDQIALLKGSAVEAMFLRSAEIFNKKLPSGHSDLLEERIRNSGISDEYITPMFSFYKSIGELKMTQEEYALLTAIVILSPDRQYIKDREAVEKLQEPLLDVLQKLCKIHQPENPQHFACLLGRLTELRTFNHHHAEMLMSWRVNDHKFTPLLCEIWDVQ
# Chain of Agonist Androgen Response Element (ARE), AR (gene 367) (P10275 whole entry, looked up): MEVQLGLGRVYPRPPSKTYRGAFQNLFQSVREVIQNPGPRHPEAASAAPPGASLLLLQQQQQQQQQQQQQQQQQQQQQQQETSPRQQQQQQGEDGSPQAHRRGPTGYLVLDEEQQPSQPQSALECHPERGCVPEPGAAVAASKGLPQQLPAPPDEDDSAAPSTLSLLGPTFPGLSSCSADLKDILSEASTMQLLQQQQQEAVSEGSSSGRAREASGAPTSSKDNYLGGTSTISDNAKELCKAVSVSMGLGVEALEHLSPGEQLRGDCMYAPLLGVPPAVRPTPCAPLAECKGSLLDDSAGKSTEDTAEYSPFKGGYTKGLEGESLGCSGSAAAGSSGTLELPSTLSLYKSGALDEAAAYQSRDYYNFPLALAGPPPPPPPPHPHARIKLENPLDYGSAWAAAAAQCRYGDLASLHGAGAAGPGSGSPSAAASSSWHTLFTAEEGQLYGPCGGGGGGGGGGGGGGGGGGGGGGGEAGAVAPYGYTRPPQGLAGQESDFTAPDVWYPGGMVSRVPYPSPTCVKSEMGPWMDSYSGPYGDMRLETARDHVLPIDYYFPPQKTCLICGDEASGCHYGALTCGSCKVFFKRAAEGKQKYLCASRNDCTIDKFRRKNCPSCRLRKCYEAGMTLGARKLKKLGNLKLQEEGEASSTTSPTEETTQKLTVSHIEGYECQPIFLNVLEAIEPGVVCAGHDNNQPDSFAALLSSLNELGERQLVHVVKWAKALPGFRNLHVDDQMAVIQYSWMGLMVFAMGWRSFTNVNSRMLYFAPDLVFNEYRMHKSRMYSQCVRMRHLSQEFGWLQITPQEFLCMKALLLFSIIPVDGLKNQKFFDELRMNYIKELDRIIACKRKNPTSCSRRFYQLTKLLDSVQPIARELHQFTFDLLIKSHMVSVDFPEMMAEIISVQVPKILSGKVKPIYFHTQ
smiles,measurement,setting,value
BrCC(Br)c1ccccc1 (stereo not drawn),outcome,[1],inactive
Oc1cccc(-c2ccccc2)c1,outcome,[1],inactive
same,outcome,[2],inactive
same,outcome,[3],inactive
same,AC50,[4],9.06 µM (active)
same,outcome,[5],inactive
same,outcome,[6],inactive
same,outcome,[7],inactive
same,outcome,[8],inactive
same,outcome,[9],inactive
same,AC50,[10],10 µM (active)
O=c1[nH]c2ccccc2n1C1CCN(CCCC(c2ccc(F)cc2)c2ccc(F)cc2)CC1,outcome,[11],inactive
O=S(=O)(Oc1ccc(Cl)cc1)c1ccc(Cl)cc1,outcome,[11],inactive
O=C(CCl)Nc1ccccc1,outcome,[11],inactive
same,outcome,[12],inactive
same,AC50,[13],84.8 µM (active)
same,outcome,[14],inactive
same,outcome,[15],inactive
same,outcome,[16],inactive
O=C(O)C1(c2ccc3c(c2)OC[C@H](Cc2ccc(-c4ccccc4)cc2)[C@H]3O)CCCC1,AC50,[1],5.29 µM (active)
same,AC50,[14],77 µM (active)
same,AC50,[17],76.2 µM (active) and 86.6 µM (active)
same,AC50,[18],79.5 µM (active) and 87.5 µM (active)
same,outcome,[15],inactive
CCOC(=O)CCN(SN(C)C(=O)Oc1cccc2c1OC(C)(C)C2)C(C)C,AC50,[1],9.18 µM (active)
CC1(C)[C@H](C(=O)O[C@H](C#N)c2cccc(Oc3ccccc3)c2)[C@@H]1/C=C(\Cl)C(F)(F)F,outcome,[1],inactive
same,outcome,[14],inactive
same,outcome,[15],inactive
N#CCCC(Br)(C#N)CBr (stereo not drawn),outcome,[1],inactive
same,outcome,[13],inactive
same,outcome,[18],inactive
same,outcome,[15],inactive
O=S1OC[C@@H]2[C@H](CO1)[C@]1(Cl)C(Cl)=C(Cl)[C@@]2(Cl)C1(Cl)Cl (stereo partly drawn),outcome,[11],inactive
same,outcome,[12],inactive
same,AC50,[13],12.6 µM (active)
same,AC50,[14],43.3 µM (active)
same,AC50,[17],91.8 µM (active)
same,outcome,[18],inactive
same,outcome,[15],inactive
same,outcome,[16],inactive
same,AC50,[2],39.7 µM (active)
same,AC50,[3],12.1 µM (active)
same,AC50,[4],41.2 µM (active)
same,AC50,[19],50 µM (active)
same,outcome,[5],inactive
same,AC50,[6],38.3 µM (active)
same,AC50,[7],16.3 µM (active)
same,AC50,[10],8.22 µM (active)
